HPGD block: blocks human HPGD enzyme activity; 150,000 compounds, 4.3% hits; Potency, µM, inactives show at the highest dose activity change, negative = inhibition, hits mostly inhibitors; P15428; purified HPGD, NADH fluorescence kinetic, PGE2 substrate; AID 894; also: potency is read from the fitted curve at half-maximal effect
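NADH formation kinetics: reaction with 30 uM PGE2 and 1 mM NAD+ (final), 20 nM enzyme, Tris-HCl pH 8 with Tween 20, after 15 min compound preincubation at room temperature. Fluorescence change, last versus first of five reads.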
KinaseGlo FLuc: counter-screen: inhibitors of Kinase-Glo firefly luciferase. Q27757. Kinase-Glo luciferase, ATP luminescence, 8 min. Potency, µM (doses to about 38.3 µM), for inactives: at the highest dose activity change, negative = inhibition, usual class: inhibitors. 200,000 compounds, 0.28% hits. AID 1379; active = well fitted inhibition curve with a large enough effect; inconclusive = small, poorly fitted or top-dose-only effect; also: potency is read from the fitted curve at half-maximal effect; nearly all actives have a fitted effect of over 60% in size
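Kinase-Glo luciferase light output from ATP and luciferin was measured with 10 uM ATP, within the enzyme's linear range. Buffer: 50 mM imidazole pH 7.2, 50 mM KCl, 7 mM MgCl2, 0.01% Tween 20, 0.05% BSA; luminescence read after 8 min at ambient temperature.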
IMPase cell inh: cell-permeable inhibitors of inositol monophosphatase (IMPase); AID 901; inhibition (IP1 accumulation), % at 46.1 µM; P97697; 120,000 tested, under 10 active; CHO-M1 cells, IP1 accumulation, HTRF TR-FRET ratio; active = well fitted curve in the direction sought with a large enough effect in the signal ratio, not every such curve was filed as active; inconclusive = small, poorly fitted or top-dose-only effect, or a change in a side signal; inactive = no such curve, though single readings can be large or run the other way; the % refers to the signal ratio;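 also: cells stimulated with carbachol in lithium chloride buffer; plate controls were DMSO basal wells for no effect and reference inhibitor wells for full effect; higher means more IMPase inhibition seen as more IP1 and lower FRET ratio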
Target sequence (P97697 whole entry, looked up): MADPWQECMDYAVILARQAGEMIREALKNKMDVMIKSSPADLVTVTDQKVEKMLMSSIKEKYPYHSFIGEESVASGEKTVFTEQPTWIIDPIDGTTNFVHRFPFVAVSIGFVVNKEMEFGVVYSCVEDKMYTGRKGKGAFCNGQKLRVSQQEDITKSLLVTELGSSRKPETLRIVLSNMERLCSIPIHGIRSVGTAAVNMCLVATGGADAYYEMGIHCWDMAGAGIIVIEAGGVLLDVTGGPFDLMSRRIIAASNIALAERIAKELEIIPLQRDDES
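Measured: the HTRF emission ratio (665/620 nm) plus the 620 nm donor channel, each fitted to the Hill equation to give AC50. Cells were CHO-M1 given compounds up to 46 uM and a 30 min carbachol stimulation at 37C.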
PNC assembly inh: perinucleolar compartment assembly inhibition; PC3M PTB-GFP, PNC prevalence imaging, 16 h; stronger effect = lower value; activity change (PNC), negative = inhibition, % at 10 µM; 140,000 compounds, 3.1% hits;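 active = readout at or below -70, meaning at least 70% loss of cells showing the perinucleolar compartment, a nuclear body marking cancer cells; inconclusive = readout between -30 and a set limit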;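 also: plate controls were DMSO wells for no effect and camptothecin positive control wells for full effect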
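Compounds are pinned in duplicate onto adhered PC3M cells stably expressing GFP-tagged PTB and incubated 16 h at 37 C. Cells are then fixed, nuclei stained with Hoechst, and PNC-positive cells counted.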
ALDH1A1 block: ALDH1A1 (human) enzyme inhibition | 220,000 compounds, 7.3% hits | Potency, µM (top dose mostly 75.3 µM), for the others: at the top dose activity, negative = inhibition, most hits filed as inhibitors | P00352 | Purified ALDH1A1, NADH fluorescence, propionaldehyde substrate;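 also: potency is read from the fitted curve at half-maximal effect; plate controls were no enzyme wells and a reference inhibitor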
Target sequence (P00352 whole entry, looked up): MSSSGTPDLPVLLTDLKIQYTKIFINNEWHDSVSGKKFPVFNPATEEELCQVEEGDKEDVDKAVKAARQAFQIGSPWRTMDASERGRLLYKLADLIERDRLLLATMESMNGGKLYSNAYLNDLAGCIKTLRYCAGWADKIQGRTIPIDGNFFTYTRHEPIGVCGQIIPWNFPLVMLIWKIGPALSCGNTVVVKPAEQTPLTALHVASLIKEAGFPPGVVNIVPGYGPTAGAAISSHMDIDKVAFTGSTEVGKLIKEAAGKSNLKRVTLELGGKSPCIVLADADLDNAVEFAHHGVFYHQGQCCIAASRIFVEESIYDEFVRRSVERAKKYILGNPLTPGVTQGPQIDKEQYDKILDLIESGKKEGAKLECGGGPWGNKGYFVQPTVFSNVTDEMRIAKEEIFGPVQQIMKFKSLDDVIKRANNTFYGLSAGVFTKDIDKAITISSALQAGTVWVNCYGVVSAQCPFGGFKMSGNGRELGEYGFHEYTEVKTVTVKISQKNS
Lamin A splicing: LMNA splicing modulation | HeLa LMNA splicing GFP/RFP minigene ratio, 48 h | Potency, µM (series often up to 46.1 µM), inactives show at the top dose ratio change, negative = inhibition, hits mostly inhibitors | 200,000 compounds, 0.01% hits; active = well fitted inhibition curve with a large enough effect in the signal ratio, with a control signal flat, not every such curve was filed as active; inconclusive = small, poorly fitted or top-dose-only effect, or effect the other way, or a change in a side signal; the % refers to the signal ratio; also: potency is read from the fitted curve at half-maximal effect
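S3 HeLa stable clones carrying a lamin A-EGFP splicing minigene plus DsRed2 were seeded at 600 cells/well in Opti-MEM with 2% FBS, pin-dosed and incubated 48 h at 37°C. Acumen cytometry (488 nm) gave the GFP/RFP total-intensity ratio.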
* marks the source's active call; other numbers are inactive results; ? = inconclusive; / = no result given; [ ] = dose if it differs, or a comment. Hits are enriched below; roughly 10% of the tested compounds scored in any of these assays. Unless noted, calls follow the shape of the dose curve; as a rule, active = well fitted inhibition curve with a large enough effect (not every such curve was filed as active); inconclusive = small, poorly fitted or top-dose-only effect, or another doubt; inactive = no such curve, though single readings can be large or run the other way. Unless noted, % is scaled to controls: 0 for no effect and ±100 for the full control effect.

SMILES | HPGD block | KinaseGlo FLuc | IMPase cell inh | PNC assembly inh | ALDH1A1 block | Lamin A splicing
CN(C)C(=O)c1cn(-c2ccccc2)nc1-c1cccc([N+](=O)[O-])c1 | / | 2% | / | / | 8.9µM* | /
CCOC(=O)C1(CCCc2ccccc2)CCN(C(=O)c2cnc(C)cn2)CC1 | / | 3% | / | / | 4.5µM* | /
COC(=O)c1nnn(CC(=O)Nc2cc(F)ccc2F)c1C(=O)OC | / | / | 0 | / | / | /
O=[N+]([O-])c1cccc(Cl)c1Cl | -12% | / | / | / | -1% | /
COc1ccccc1NS(=O)(=O)c1cc(NC(=O)C2CCCC2)ccc1N1CCOCC1 | / | 1% | / | / | 10µM* | ?
CC(C)(C)c1cc(Cc2ccccc2)[nH]n1 | 20µM* | 1% | -9 | 24 | 3% | 5%
CC(=O)c1c(C)nc(-c2ccc(Cl)cc2)nc1N | / | -6% | / | / | 22µM* | /
CN1CCN(C(=S)NCCc2ccccc2)CC1 | -8% | 5% | -3 | -82* | ? | -11%
Nc1nc2c(c(=O)[nH]1)N=C(CNc1ccc(C(=O)NC(CCC(=O)O)C(=O)O)cc1)CN2 (centres undefined) | ? | 1% | 8 | / | ? | /
O=C(Nc1ccccc1N1CCCCC1)c1ccco1 | -3% | -3% | 6 | 27 | 2% | 0%
Cc1cccc(C)c1-n1c(C)cc(/C=N/NC(N)=S)c1C | -11% | -2% | 10 | 21 | ? | 7%
O=C1NC(=O)[C@@H]2C3c4ccccc4C=CN3[C@H](C(=O)c3cccs3)[C@H]12 (some centres undefined) | -24% | 13% | -6 | 19 | 25µM* | 4%
O=C(Cn1[nH]c(=O)c2ccccc2c1=O)Nc1ccc(-c2nnc3n2CCCCC3)cc1 | 3.5µM* | 0% | -5 | -5 | 14µM* | 7%
COc1ccc(OCC2c3cc(OC)c(OC)cc3CCN2C(=O)COc2ccc(Cl)cc2Cl)cc1 (centres undefined) | / | / | / | / | / | -26%[46 µM]
CCOc1ccc(CNC(=O)CN2C(=O)C3CCCCN3c3ccc(C(=O)N4CCCC4)cc32)cc1 (centres undefined) | / | / | / | / | / | 4%[46 µM]
O=C(NC1CCCC1)c1ccc(CSc2nc3ccncc3n2Cc2ccc(F)cc2)cc1 | 3.2µM* | 12% | / | 56 | -7% | -11%
CN(C(=O)Nc1cn(C)c(=O)c2ccccc12)c1ccccc1 | / | / | / | / | / | 15%[46 µM]
Cc1cc2c(c(=O)o1)[C@H](O)[C@H]1O[C@@H]1C2=O | / | / | / | / | -9%[13.5 µM] | /
CN(C)CCCN(C(=O)CCOc1ccccc1)c1nc2c(F)cccc2s1 | / | -1% | / | / | 3.2µM* | /
CCCCN(C(=O)Nc1ccc(Cl)cc1)C1CCN(C(C)=O)CC1 | -8% | 1% | 4 | -95* | ? | ?
COc1ccc(N=C2NN=C(c3c(C)[nH]c4ccccc34)CS2)cc1 | -23% | 2% | / | -21 | 14µM* | ?
COc1ccc(CCN2C(=NC(=O)CCC(=O)O)SC3CS(=O)(=O)CC32)cc1OC (centres undefined) | -9% | 7% | 4 | -9 | 25µM* | 7%
O=C(c1csnn1)N1CCC2(CCCN(c3ccccn3)C2)CC1 | -18% | -1% | / | / | ? | /
O=C(CSc1nc2ccccc2s1)NC1CCCc2ccccc21 (centres undefined) | 11µM* | 3% | 0 | ? | ? | ?
N#CC1=C2SCC(O)(c3ccccc3)N2C(=O)CC1c1ccccc1 (centres undefined) | -3% | 1% | -4 | ? | ? | ?
SMILES | HPGD block | KinaseGlo FLuc | IMPase cell inh | PNC assembly inh | ALDH1A1 block | Lamin A splicing
O=S(=O)(c1ccc(S(=O)(=O)N2CCOCC2)cc1)N1CCCC1 | / | -1% | / | / | 12% | ?
CCCN1C(=O)/C(=C/c2nc3ccccc3c(=O)[nH]2)c2cc(C)ccc21 | / | / | / | / | 1% | /
CCOc1ccc(NC(=NCc2ccc3c(c2)OCO3)SC2CC(=O)N(c3ccccc3)C2=O)cc1 (centres undefined) | -7% | 3% | -9 | -100* | 12% | -14%
Cc1ccc(NC(=O)CCC(=O)OCC(=O)c2ccc(Oc3ccc([N+](=O)[O-])cc3)cc2)c(C)c1 | -5% | -4% | 3 | -24 | 22µM* | 1%
O=C1CC(c2ccco2)CC(O)=C1C=Nc1cc(Cl)ccc1O (centres undefined) | 8.9µM* | -6% | 11 | -8 | ? | ?
Cc1cc(C)c(S(=O)(=O)NCC2CCC(C(=O)NCCCN3CCOCC3)CC2)c(C)c1 (centres undefined) | -1% | 13% | 2 | -10 | 5% | 2%
N#Cc1cccc(NC(=O)N2CCCC3(CCN(C(=O)c4cnccn4)CC3)C2)c1 | -1% | -3% | / | / | 10% | /
CC(=O)N1CCN(c2ccc([N+](=O)[O-])cc2)CC1 | / | -1% | / | / | 1% | 1%[46 µM]
CCOC(=O)c1cc(CC)sc1/N=C/c1c(O)ccc2ccccc12 | -20% | -3% | / | -88* | ? | ?
CCc1ccc(CNC(=O)CN2C(=O)c3cccnc3Oc3ccc(Cl)cc32)cc1 | / | / | / | / | / | 18%[46 µM]
CCOC(=O)c1c(C)n(C)c2ccc(O)c(CN3CCC(C)CC3)c12 | 2% | 4% | -1 | 35 | -8% | 0%
Cc1nn2c(=O)cc(COC(=O)COc3ccc(F)cc3)nc2s1 | / | / | / | / | / | 14%[46 µM]
COc1ccccc1N1CCN(CC2CN3C(=O)N(C)c4ccccc4C3=N2)CC1 (centres undefined) | / | / | / | / | 0% | /
Cc1ccc(NNS(=O)(=O)c2ccc(C)cc2)cc1 | 4µM* | -1% | -12 | ? | 6.3µM* | 8%
COc1cccc(C(=O)N2CCCc3ccccc32)c1 | -8% | -8% | -3 | -85* | -12% | 19%
O=C(Nc1ccccc1Cl)c1cc2c(-c3ccccc3)nn(-c3ccccc3)c2s1 | / | / | 6 | / | / | /
COc1ccccc1-c1ccc(=O)n(CC(=O)NCC2CCCO2)n1 (centres undefined) | / | -2% | / | / | 0% | -9%[46 µM]
CNC(=S)N1N=C(c2ccc(C)cc2)CC1c1ccc(N(C)C)cc1 (centres undefined) | / | -1% | / | / | 25µM* | /
Cc1cc(NC(=S)N(CCN2CCCCC2)Cc2ccco2)ccc1Cl | / | 0% | / | / | 7.9µM* | ?
CC(=O)Nc1ccc(NC(=O)c2ccc(C3SCC(=O)N3CCc3ccccc3)cc2)cc1 (centres undefined) | -17% | 0% | / | -26 | 25µM* | ?
O=C(NCc1ccco1)C1CCN(c2nc3ccccc3n2Cc2ccccc2F)CC1 | -15% | 1% | 6 | ? | 28µM* | 18%
O=C(OCC(=O)N1CCCC1)c1ccccc1OCc1ccccc1 | 1% | -2% | -3 | 28 | 0% | -9%
CN/S(=N/S(=O)(=O)c1ccccc1)c1ccc(C)cc1 (centres undefined) | -9% | -2% | 5 | 20 | -5% | 6%
Cc1ccc(NC(=S)N/N=C/c2ccc([N+](=O)[O-])s2)cc1 | ? | 13% | / | 35 | 11µM* | ?
